Compound activity as filed in PubChem BioAssay.
G9a inh: qHTS Assay for Inhibitors of Histone Lysine Methyltransferase G9a; Histone-lysine N-methyltransferase EHMT2 (Homo sapiens), Q96KQ7; Potency, µM (highest dose often 102 µM), for inactives: at the top dose activity, negative = inhibition, most hits filed as inhibitors; 350,000 compounds, 8.8% hits; G9a H3K9 monomethylation, AlphaScreen, 2 h; also: % is scaled to controls: 0 for no effect and ±100 for the full control effect; nearly all actives have a fitted effect of over 75% in size
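Using a bead-based AlphaScreen, monomethylated H3K9 product from 2 h room-temperature reactions (G9a 20 nM, peptide 500 nM, SAM 20 uM) was detected with 0.5 ug/mL rabbit anti-H3K9me1 antibody.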
JMJD2A Tudor: qHTS Assay for Inhibitors of JMJD2A-Tudor Domain; AlphaScreen JMJD2A-Tudor / H3K4me3 peptide binding; Potency, µM (titrated, usually from 114 µM), for the others: at the top dose activity change, negative = inhibition, hits mostly inhibitors; 390,000 compounds, 4.4% hits; also: % is scaled to controls: 0 for no effect and ±100 for the full control effect; nearly all actives have a fitted effect of over 50% in size
BAZ2B inh: qHTS Assay for Inhibitors of BAZ2B. Bromodomain adjacent to zinc finger domain protein 2B (Homo sapiens), Q9UIF8. AlphaScreen BAZ2B-H3K14Ac peptide displacement. Potency, µM (series often up to 114 µM), for inactives: top-dose activity change, negative = inhibition, usual class: inhibitors. 360,000 compounds, 4.4% hits; also: % is scaled to controls: 0 for no effect and ±100 for the full control effect; nearly all actives have a fitted effect of over 60% in size
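AlphaScreen luminescence quantifies BAZ2B engagement of H3K14Ac peptide; the protein and biotinylated peptide are both at 50 nM final, buffer PBS pH 7.4 with 0.01% Tween-20, all steps at room temperature.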
HP1b chromo inh: HTS for Inhibitors of HP1-beta Chromodomain Interactions with Methylated Histone Tails; Potency, µM (doses to about 114 µM), inactives show at the top dose activity change, negative = inhibition, hits mostly inhibitors; 390,000 compounds, 0.56% hits; AlphaScreen HP1-beta / biotin-H3K9me3 peptide binding; also: nearly all actives have a fitted effect of over 70% in size
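AlphaScreen: HP1-beta (50 nM) preformed 30 min with biotin-H3(1-18)K9me3 peptide (50 nM) in PBS pH 7.4, 0.01% Tween-20. Compound added for 30 min at RT, then streptavidin donor/nickel chelate acceptor beads (10 ug/mL) for 30 min.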
L3MBTL1 block: qHTS Assay for the Inhibitors of L3MBTL1; AlphaScreen L3MBTL1–H3K9me1 peptide binding; Potency, µM (top dose mostly 57.1 µM), without a hit: at the highest dose activity, negative = inhibition, hits mostly inhibitors; Lethal(3)malignant brain tumor-like protein 1 (Homo sapiens), Q9Y468; 230,000 compounds, 0.66% hits; also: % is scaled to controls: 0 for no effect and ±100 for the full control effect; nearly all actives have a fitted effect of over 60% in size
Target sequence (Q9Y468 whole entry, looked up): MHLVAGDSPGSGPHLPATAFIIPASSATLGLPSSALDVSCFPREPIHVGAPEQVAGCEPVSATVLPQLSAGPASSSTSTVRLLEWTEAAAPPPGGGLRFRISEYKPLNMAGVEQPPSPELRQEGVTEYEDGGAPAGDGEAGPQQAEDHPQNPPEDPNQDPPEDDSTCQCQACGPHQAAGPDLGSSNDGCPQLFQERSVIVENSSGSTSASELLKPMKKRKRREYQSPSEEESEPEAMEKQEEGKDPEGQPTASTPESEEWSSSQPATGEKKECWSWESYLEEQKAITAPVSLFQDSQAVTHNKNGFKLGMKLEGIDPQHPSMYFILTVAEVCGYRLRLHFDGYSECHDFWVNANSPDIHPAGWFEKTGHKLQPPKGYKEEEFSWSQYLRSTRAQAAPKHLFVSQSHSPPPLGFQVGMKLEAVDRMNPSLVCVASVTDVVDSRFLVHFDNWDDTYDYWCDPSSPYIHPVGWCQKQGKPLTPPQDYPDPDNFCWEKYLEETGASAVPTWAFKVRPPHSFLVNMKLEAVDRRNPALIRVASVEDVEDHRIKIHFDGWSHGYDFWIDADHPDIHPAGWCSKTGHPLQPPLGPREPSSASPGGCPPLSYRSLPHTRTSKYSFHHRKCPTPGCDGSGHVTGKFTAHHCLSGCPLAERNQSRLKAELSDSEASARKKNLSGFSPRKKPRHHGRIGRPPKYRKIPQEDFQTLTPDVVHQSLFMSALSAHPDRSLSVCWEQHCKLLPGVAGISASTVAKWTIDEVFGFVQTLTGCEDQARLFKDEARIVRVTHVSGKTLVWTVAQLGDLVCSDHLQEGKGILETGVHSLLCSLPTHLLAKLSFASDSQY
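First, the protein-peptide complex forms for 30 min at room temperature (L3MBTL1 50 nM, biotinylated H3K9me1 peptide 75 nM). Next, compounds are pin-transferred and incubated 30 min. Finally, AlphaScreen beads are added and read after 30 min.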
Sfp inh: qHTS Assay for Inhibitors of Bacillus subtilis Sfp phosphopantetheinyl transferase (PPTase). Potency, µM, for inactives: largest response in the series, negative = inhibition, usual class: inhibitors. 310,000 compounds, 3.5% hits. Biochemical Sfp PPTase activity, qHTS. AID 1490, 2009. 4'-phosphopantetheinyl transferase ffp (Bacillus subtilis), Q9F4F7;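 also: the enzyme is Sfp with the accession as filed and its product quenches rhodamine fluorescence; 0% = enzyme reaction without inhibitor and -100% = no enzyme wells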
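Sfp 15 nM + cpd, 15 min RT; start w/ rhodamine-CoA 5 uM, BHQ-2-YbbR 12.5 uM (final); 50 mM Hepes pH 7.6, 10 mM MgCl2, 0.01% NP-40, 0.01% BSA; read 525/598 nm at 0 and 30 min.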
Numbers without * were called inactive; [ ] = another dose, or the depositor's remark. The list is not random: actives were taken first. Their share in the collection is about 12%. Calls follow the shape of the dose curve; as a rule, active = well fitted curve in the direction sought with a large enough effect; inconclusive = small, poorly fitted or top-dose-only effect, or another doubt; inactive = no such curve, though single readings can be large; an effect the other way counts as inactive or inconclusive. Potency is read from the fitted curve at half-maximal effect.

What do the screens show for `NS(=O)(=O)c1cccc(NC(=S)NCc2ccc3c(c2)OCO3)c1`?
G9a inh: 50.1µM*; JMJD2A Tudor: -19.6%; BAZ2B inh: -19.2%; HP1b chromo inh: 3.3%; L3MBTL1 block: 2.9%; Sfp inh: -20.4%

Results for CC(=N)c1c(O)c2ccccc2oc1=O ?
G9a inh: 5.4%; JMJD2A Tudor: -7.7%; BAZ2B inh: -17.5%; HP1b chromo inh: 19.0%; Sfp inh: 4.9%

Results for CCCSc1ncc(Cl)c(C(=O)Nc2sc3c(c2C(=O)OC)CCCC3)n1 ?
G9a inh: 10.3%[59 µM]; JMJD2A Tudor: -13.9%; BAZ2B inh: -0.1%; HP1b chromo inh: 12.4%

What do the screens show for `CC1=NN(C(N)=S)C(=O)C1N=Nc1c(Br)cc(Br)cc1Br` (stereo unspecified)?
G9a inh: 0.0%[0.501 µM]; JMJD2A Tudor: 56.2µM*; BAZ2B inh: 28.2µM*; HP1b chromo inh: -18.1%; L3MBTL1 block: -2.2%[2.29 µM]; Sfp inh: -16.6%

What do the screens show for `COc1ccc(-c2[nH]ncc2-c2ccc3c(c2)OCCO3)c(O)c1`?
G9a inh: -4.3%[59 µM]; JMJD2A Tudor: inconclusive; BAZ2B inh: inconclusive; HP1b chromo inh: 1.8%; Sfp inh: 9.2%

How did CC(=O)c1cccc(N2Cc3ccccc3C2=NC(=O)CCl)c1 do in these assays?
G9a inh: 31.6µM*; JMJD2A Tudor: 35.5µM*; BAZ2B inh: -35.4%; HP1b chromo inh: 2.5%; L3MBTL1 block: 7.3%[11.4 µM]; Sfp inh: inconclusive

What do the screens show for `COc1ccc(C2CC(c3ccccc3)=NN2C(=S)Nc2ccccc2)cc1` (stereo unspecified)?
G9a inh: inconclusive; JMJD2A Tudor: -27.8%; BAZ2B inh: inconclusive; HP1b chromo inh: 20.3%; L3MBTL1 block: -18.3%; Sfp inh: 12.6%

How did C(=Nc1ccc(Nc2ccccc2)cc1)c1ccc2ccccc2c1 do in these assays?
G9a inh: 1.58µM*; JMJD2A Tudor: inconclusive; BAZ2B inh: 35.5µM*; HP1b chromo inh: inconclusive; L3MBTL1 block: inconclusive; Sfp inh: 44.7µM*

Results for Cc1cccc(NC(=O)C(NS(=O)(=O)c2ccc3c(c2)oc(=O)n3C)C(C)C)c1 (stereo unspecified) ?
G9a inh: -4.7%[59 µM]; JMJD2A Tudor: -12.5%; BAZ2B inh: -14.3%; HP1b chromo inh: 25.7%

What do the screens show for `Brc1ccc(C=Nc2ccc(Nc3ccccc3)cc2)s1`?
G9a inh: 8.91µM*; JMJD2A Tudor: 28.2µM*; BAZ2B inh: 39.8µM*; HP1b chromo inh: inconclusive; L3MBTL1 block: inconclusive; Sfp inh: 56.2µM*

How did COc1cc2c(cc1OC)CN(c1nc(CN3CCOCC3)nc3sc4c(c13)CCC(C)C4)CC2 (stereo unspecified) do in these assays?
G9a inh: 14.1µM*; JMJD2A Tudor: 25.1µM*; BAZ2B inh: 31.6µM*; HP1b chromo inh: inconclusive; L3MBTL1 block: inconclusive; Sfp inh: -26.5%

Results for CCN1CCN(CC(=O)c2c[nH]c3ccc(C)cc23)CC1 ?
G9a inh: -9.3%[59 µM]; JMJD2A Tudor: inconclusive; BAZ2B inh: 10.2%; HP1b chromo inh: -13.3%; Sfp inh: 16.9%

How did COc1cccc(CS(=O)(=O)c2nnnn2-c2ccccc2)c1 do in these assays?
Sfp inh: 7.7%

What do the screens show for `CCN(CC)S(=O)(=O)c1ccc(NC(=O)CCC2CCCCC2)cc1`?
G9a inh: 0.5%[12.7 µM]; JMJD2A Tudor: 1.4%; BAZ2B inh: 3.2%; HP1b chromo inh: 69.0%; Sfp inh: 2.7%

What do the screens show for `CS(=O)(=O)N1CCc2cc(-c3csc(NC(=O)Cc4cccs4)n3)ccc21`?
G9a inh: -29.2%[12.7 µM]; JMJD2A Tudor: -22.1%; BAZ2B inh: -23.7%; HP1b chromo inh: 10.3%; Sfp inh: 17.9%

Results for CCC1(C)Cc2c(sc3nc(NN)n(C)c(=O)c23)CO1 (stereo unspecified) ?
G9a inh: 44.7µM*; JMJD2A Tudor: -12.8%; BAZ2B inh: 15.1%; HP1b chromo inh: 1.1%; Sfp inh: -2.4%

How did FC(F)Oc1ccc(-c2csc(=Nc3cccnc3)n2CC2CCCO2)cc1 (stereo unspecified) do in these assays?
G9a inh: inconclusive; JMJD2A Tudor: -28.0%[57.1 µM]; BAZ2B inh: 44.7µM*; HP1b chromo inh: inconclusive; L3MBTL1 block: -5.5%; Sfp inh: 9.0%

What do the screens show for `CC1(C)NC(=O)N(CC(=O)OCc2cc(=O)n3cc(Br)ccc3n2)C1=O`?
G9a inh: 0.1%; JMJD2A Tudor: -2.9%; HP1b chromo inh: 20.9%; L3MBTL1 block: -10.5%; Sfp inh: 15.1%

Results for O=[N+]([O-])c1ccc(N=Nc2ccc(O)c3ccccc23)cc1 ?
JMJD2A Tudor: 3.16µM*; HP1b chromo inh: 7.94µM*

What do the screens show for `CCN(CC)c1nc(N)c2c(N)n(-c3ccccc3C)c(=S)c(C#N)c2c1C#N`?
G9a inh: -48.5%[2.33 µM]; JMJD2A Tudor: 39.8µM*; BAZ2B inh: -31.5%; HP1b chromo inh: inconclusive; Sfp inh: inconclusive

How did CCN(CC)CCCN1C(=O)C(O)=C(C(=O)c2ccco2)C1c1cc(OC)ccc1OC (stereo unspecified) do in these assays?
G9a inh: inconclusive; BAZ2B inh: 13.8%; L3MBTL1 block: -1.9%; Sfp inh: -5.6%

What do the screens show for `O=C(/C(N=Nc1cccc(C(F)(F)F)c1)=C(/O)c1cccs1)C(F)(F)F`?
G9a inh: 20µM*; JMJD2A Tudor: 50.1µM*; BAZ2B inh: inconclusive; HP1b chromo inh: inconclusive; L3MBTL1 block: -16.6%; Sfp inh: -5.5%

What do the screens show for `COc1ccc2c(c1)CCC1C2=NN(/C(C)=C\C(C)=O)C1c1ccc(F)cc1` (stereo unspecified)?
G9a inh: 15.8µM*; JMJD2A Tudor: 14.1µM*; BAZ2B inh: 13.0%; HP1b chromo inh: -19.7%; L3MBTL1 block: -20.2%; Sfp inh: 44.7µM*

Results for C=C(C)CC1Nc2ccccc2NC1CC(=C)C (stereo unspecified) ?
G9a inh: inconclusive; JMJD2A Tudor: 79.4µM*; BAZ2B inh: 50.1µM*; HP1b chromo inh: -39.3%; L3MBTL1 block: -10.6%[11.4 µM]; Sfp inh: inconclusive

What do the screens show for `Cc1nnsc1C(=O)Oc1ccc(Cl)cc1`?
G9a inh: 12.6µM*; JMJD2A Tudor: -2.6%; BAZ2B inh: 7.3%; HP1b chromo inh: 2.8%
